Records with an inconclusive call do not appear. Calls of active or inactive are those of the source. Unless noted, calls follow the shape of the dose curve; as a rule, active = well fitted curve in the direction sought with a large enough effect in the repeat runs; inconclusive = weak or mixed curves; inactive = no such curve, though single readings can be large; an effect the other way counts as inactive or inconclusive.
How the values were obtained:
[1] = qHTS assay to identify aromatase inhibitors - cell viability counter screen (AID 743084);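 also: cells stimulated with testosterone during compound exposure; nearly all actives have a fitted effect of over 55% in size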
[2] = molecular target: Aryl hydrocarbon receptor (Homo sapiens) (UniProt P35869); experiment: qHTS assay to identify small molecule that activate the aryl hydrocarbon receptor (AhR) signaling pathway (AID 743085);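 also: HG2L7.5c1 human HepG2 liver cells with stably integrated DRE-driven firefly reporter; series mostly up to about 70 µM; nearly all actives have a fitted effect of over 15% in size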
Procedure, shortened: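 Luminescence read-out: ONE-Glo reagent, 30 min at room temperature, in HG2L7.5c1 HepG2 reporter cells treated 24 h at 37C. Viability was measured beforehand by CellTiter-Fluor fluorescence after 30 min at 37C.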

[3] = qHTS assay to identify small molecule that activate the aryl hydrocarbon receptor (AhR) signaling pathway - cell viability counter screen (AID 743086);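 also: HepG2 liver cells carrying the AhR DRE luciferase reporter; series mostly up to about 70 µM; nearly all actives have a fitted effect of over 45% in size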
Procedure, shortened: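 HepG2-AhR-luc (HG2L7.5c1) cells, 4000/well, were preincubated 5 h at 37C, exposed to compound in qHTS format for 24 hr at 37C, then given CellTiter-Fluor for 30 min; viability was read as fluorescence in the reporter wells.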

[4] = molecular target: Peroxisome proliferator-activated receptor gamma (Homo sapiens) (UniProt P37231); experiment: qHTS assay to identify small molecule agonists of the peroxisome proliferator-activated receptor gamma (PPARg) signaling pathway (AID 743094; active = well fitted activation curve with a large enough effect in the signal ratio in the repeat runs, not every such curve was filed as active; the % refers to the signal ratio)
Procedure, shortened: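 Cell-based bla reporter, HEK293H background, PPARg-driven UAS. Pre-incubation 5 h, 37C, 5% CO2. Compound 17 h, 37C. Substrate 1 h RT; fluorescence.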

[5] = qHTS assay to identify small molecule antagonists of the peroxisome proliferator-activated receptor gamma (PPARg) signaling pathway - cell viability counter screen (AID 743194); also: nearly all actives have a fitted effect of over 55% in size
Procedure, shortened: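 PPARg-UAS-bla HEK293H cells were plated, rested 5 h at 37 C, then treated with compounds plus rosiglitazone (50 nM final) for 17 h at 37 C; viability was then read by CellTiter-Glo luminescence after 30 min at room temperature.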

[6] = qHTS assay for small molecule agonists of the antioxidant response element (ARE) signaling pathway - cell viability counter screen (AID 743203; calls by dose curve; also: nearly all actives have a fitted effect of over 55% in size)
Procedure, shortened: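 Measured in the same wells as the beta-lactamase ARE reporter, this read-out is CellTiter-Glo luminescence from HepG2 ARE-bla cells given compounds for 16 hrs.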

[7] = qHTS assay for small molecule activators of the heat shock response signaling pathway - cell viability counter screen (AID 743209); also: nearly all actives have a fitted effect of over 50% in size
Procedure, shortened: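 Same-well multiplex: after 2.5 h room-temperature incubation with LiveBLAzer B/G substrate and fluorescence reading, CellTiter-Glo reagent was added to HSE-bla HeLa cells that had received compound for 5 h at 37 C; luminescence read after 30 min.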

[8] = qHTS assay for small molecule activators of the heat shock response signaling pathway (AID 743210; active = well fitted activation curve with a large enough effect in the signal ratio in the repeat runs, with a control signal flat, not every such curve was filed as active; the % refers to the signal ratio; also: series mostly up to about 63 µM)
Procedure, shortened: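 Heat shock element–beta-lactamase HeLa reporter cells; qHTS with compounds for 5 h at 37 C; detection by FRET substrate fluorescence after 2.5 h at RT.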

[9] = qHTS assay to identify small molecule agonists of the peroxisome proliferator-activated receptor delta (PPARd) signaling pathway - cell viability counter screen (AID 743211); also: nearly all actives have a fitted effect of over 55% in size
Procedure, shortened: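 Read-out: CellTiter-Glo luminescence, 30 min RT, measured in the same wells as the beta-lactamase reporter. Cells: GeneBLAzer PPAR delta UAS-bla HEK293H, 3000 cells/well, compound exposure 17 h at 37C.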

[10] = molecular target: Peroxisome proliferator-activated receptor delta (Homo sapiens) (UniProt Q03181); experiment: qHTS assay to identify small molecule agonists of the peroxisome proliferator-activated receptor delta (PPARd) signaling pathway (AID 743212; calls by dose curve)
Procedure, shortened: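 Beta-lactamase reporter read by fluorescence (LiveBLAzer B/G FRET, 2 h, room temperature). Test agents, in DMSO, incubated at 37 C with PPARd-bla HEK293H cells.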

[11] = molecular target: Peroxisome proliferator-activated receptor delta (Homo sapiens) (UniProt Q03181); experiment: qHTS assay to identify small molecule antagonists of the peroxisome proliferator-activated receptor delta (PPARd) signaling pathway (AID 743215; active = well fitted inhibition curve with a large enough effect in the signal ratio in the repeat runs, not every such curve was filed as active; the % refers to the signal ratio;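 also: cells stimulated with agonist L165041 at 300 nM final during compound exposure; series mostly up to about 62 µM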)
Procedure, shortened: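 Fluorescence from cleaved LiveBLAzer B/G FRET substrate (2 h, room temperature) reports PPARd-driven beta-lactamase in HEK293H UAS-bla cells. Cells had been treated 17 h at 37 C with compound plus 300 nM final L165041.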

[12] = qHTS assay to identify small molecule agonists of the farnesoid-X-receptor (FXR) signaling pathway - cell viability counter screen (AID 743218); also: nearly all actives have a fitted effect of over 45% in size
Procedure, shortened: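 Readout: CellTiter-Glo luminescence, 30 min RT, multiplexed after the FXR-bla FRET reading. HEK 293T FXR-UAS-bla cells received compound 5 h post-plating and were incubated 16 h at 37 C.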

[13] = qHTS assay to identify small molecule antagonists of the farnesoid-X-receptor (FXR) signaling pathway - cell viability counter screen (AID 743221; active = well fitted cell-killing curve with a large enough effect in the repeat runs, not every such curve was filed as active; also: nearly all actives have a fitted effect of over 50% in size)
Procedure, shortened: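 HEK 293T FXR-bla cells, 5 h pre-incubation; compound + CDCA 50 uM final, 16 h, 37 C; beta-lactamase FRET read first, then CellTiter-Glo luminescence, 30 min RT.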

[14] = molecular target: Vitamin D3 receptor (Homo sapiens) (UniProt P11473); experiment: qHTS assay to identify small molecule agonists of the vitamin D receptor (VDR) signaling pathway (AID 743222; calls by dose curve)
Procedure, shortened: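 Following 4 h attachment at 37C, VDR-bla cells (2,000 per well) received DMSO-dissolved compounds or controls. After 16 h incubation, LiveBLAzer B/G FRET substrate was added and fluorescence read 2 h later at room temperature.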

[15] = molecular target: Vitamin D3 receptor (Homo sapiens) (UniProt P11473); experiment: qHTS assay to identify small molecule antagonists of the vitamin D receptor (VDR) signaling pathway (AID 743223; active = well fitted inhibition curve with a large enough effect in the signal ratio in the repeat runs, not every such curve was filed as active; the % refers to the signal ratio)
Procedure, shortened: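 Beta-lactamase reporter read-out: FRET substrate fluorescence after 2 h at room temperature, following 16 h exposure of VDR-bla cells to test compound plus 3 nM (final) 1alpha,25-dihydroxyvitamin D3 agonist at 37C.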

[16] = qHTS assay for small molecule agonists of the antioxidant response element (ARE) signaling pathway (AID 743202; active = well fitted activation curve with a large enough effect in the signal ratio in the repeat runs, not every such curve was filed as active; the % refers to the signal ratio)
Procedure, shortened: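 Following a 16 h, 37 C exposure of reporter HepG2 cells (ARE-driven beta-lactamase, 2,000 cells/well) to compounds, FRET substrate was applied for 2 h at room temperature and fluorescence intensity recorded.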

[17] = molecular target: Bile acid receptor (Homo sapiens) (UniProt Q96RI1); experiment: qHTS assay to identify small molecule agonists of the farnesoid-X-receptor (FXR) signaling pathway (AID 743220; active = well fitted activation curve with a large enough effect in the signal ratio in the repeat runs, not every such curve was filed as active; the % refers to the signal ratio)
Procedure, shortened: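 FXR-UAS-bla HEK 293T cells carrying a UAS-driven beta-lactamase reporter were plated for 5 h at 37C/5% CO2, then exposed to DMSO-dissolved Tox21 10K compounds for 16 h at 37C. A LiveBLAzer B/G FRET substrate was loaded for 2 h at room temperature before fluorescence reading.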

[18] = qHTS assay to identify small molecule antagonists of the peroxisome proliferator-activated receptor delta (PPARd) signaling pathway - cell viability counter screen (AID 743213); also: nearly all actives have a fitted effect of over 50% in size
Procedure, shortened: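 HEK293H cells with the PPARd UAS-bla reporter, co-treated 17 h at 37 C with compounds and L165041 (300 nM final), were lysed with CellTiter-Glo. Luminescence indicated viable cell content.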

[19] = molecular target: Bile acid receptor (Homo sapiens) (UniProt Q96RI1); experiment: qHTS assay to identify small molecule antagonists of the farnesoid-X-receptor (FXR) signaling pathway (AID 743217; active = well fitted inhibition curve with a large enough effect in the signal ratio in the repeat runs, not every such curve was filed as active; the % refers to the signal ratio)
Procedure, shortened: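 FRET fluorescence after 2 h room-temperature LiveBLAzer loading gives the readout. Prior step: FXR-bla HEK 293T cells, seeded and incubated 5 h, received test compounds plus 50 uM final CDCA for 16 h at 37 °C.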
% is scaled to controls: 0 for no effect and ±100 for the full control effect.

Chain of Peroxisome proliferator-activated receptor delta (Homo sapiens) (Q03181 whole entry, looked up): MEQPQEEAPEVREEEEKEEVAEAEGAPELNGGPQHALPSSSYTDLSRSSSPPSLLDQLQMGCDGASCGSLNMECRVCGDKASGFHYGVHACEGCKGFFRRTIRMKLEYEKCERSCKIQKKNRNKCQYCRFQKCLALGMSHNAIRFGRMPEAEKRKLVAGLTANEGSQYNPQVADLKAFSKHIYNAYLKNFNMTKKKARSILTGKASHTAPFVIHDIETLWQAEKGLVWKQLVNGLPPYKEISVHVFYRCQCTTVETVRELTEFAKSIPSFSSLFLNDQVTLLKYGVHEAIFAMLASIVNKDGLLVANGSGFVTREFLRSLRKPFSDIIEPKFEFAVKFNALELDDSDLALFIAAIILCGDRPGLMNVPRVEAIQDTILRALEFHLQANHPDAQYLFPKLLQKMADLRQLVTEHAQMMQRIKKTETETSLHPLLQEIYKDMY
Chain of Bile acid receptor (Homo sapiens) (Q96RI1 whole entry, looked up): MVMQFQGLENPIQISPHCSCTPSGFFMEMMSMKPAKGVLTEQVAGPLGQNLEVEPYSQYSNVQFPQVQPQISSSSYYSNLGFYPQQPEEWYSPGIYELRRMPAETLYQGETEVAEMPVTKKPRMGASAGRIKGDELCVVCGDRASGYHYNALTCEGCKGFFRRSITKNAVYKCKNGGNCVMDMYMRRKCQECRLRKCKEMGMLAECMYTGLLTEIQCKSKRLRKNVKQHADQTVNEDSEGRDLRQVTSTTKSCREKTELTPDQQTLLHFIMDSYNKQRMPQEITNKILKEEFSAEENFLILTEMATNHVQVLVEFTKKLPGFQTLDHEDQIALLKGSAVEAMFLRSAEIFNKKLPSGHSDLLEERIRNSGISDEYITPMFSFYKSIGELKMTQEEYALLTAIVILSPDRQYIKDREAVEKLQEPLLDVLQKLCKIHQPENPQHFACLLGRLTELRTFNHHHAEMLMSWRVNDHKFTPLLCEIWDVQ
Chain of Vitamin D3 receptor (Homo sapiens) (P11473 whole entry, looked up): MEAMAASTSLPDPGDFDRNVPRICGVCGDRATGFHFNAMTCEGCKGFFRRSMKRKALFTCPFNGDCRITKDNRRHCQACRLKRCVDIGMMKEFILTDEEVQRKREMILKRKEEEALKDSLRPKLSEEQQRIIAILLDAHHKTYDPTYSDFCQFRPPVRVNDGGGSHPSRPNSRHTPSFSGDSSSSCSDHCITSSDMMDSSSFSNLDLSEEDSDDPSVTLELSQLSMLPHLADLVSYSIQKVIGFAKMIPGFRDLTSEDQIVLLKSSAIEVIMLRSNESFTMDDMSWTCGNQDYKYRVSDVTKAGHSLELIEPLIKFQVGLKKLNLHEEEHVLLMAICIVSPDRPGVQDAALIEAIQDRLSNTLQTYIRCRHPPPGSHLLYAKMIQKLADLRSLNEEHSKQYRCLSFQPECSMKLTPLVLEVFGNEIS
Chain of Peroxisome proliferator-activated receptor gamma (Homo sapiens) (P37231 whole entry, looked up): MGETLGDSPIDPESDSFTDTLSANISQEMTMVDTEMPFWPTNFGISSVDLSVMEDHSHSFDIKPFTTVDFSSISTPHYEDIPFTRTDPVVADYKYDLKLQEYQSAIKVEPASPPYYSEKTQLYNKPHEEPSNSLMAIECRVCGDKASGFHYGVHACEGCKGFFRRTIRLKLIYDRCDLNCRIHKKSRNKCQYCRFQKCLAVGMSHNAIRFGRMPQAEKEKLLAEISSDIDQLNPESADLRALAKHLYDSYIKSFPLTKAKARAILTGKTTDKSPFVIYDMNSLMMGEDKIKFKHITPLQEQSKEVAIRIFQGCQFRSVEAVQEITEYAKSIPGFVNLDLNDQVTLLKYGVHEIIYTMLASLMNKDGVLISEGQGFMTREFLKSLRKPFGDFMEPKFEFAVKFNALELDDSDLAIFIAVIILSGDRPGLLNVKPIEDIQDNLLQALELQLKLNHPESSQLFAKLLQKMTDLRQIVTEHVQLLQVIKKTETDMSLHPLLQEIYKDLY
Chain of Aryl hydrocarbon receptor (Homo sapiens) (P35869 whole entry, looked up): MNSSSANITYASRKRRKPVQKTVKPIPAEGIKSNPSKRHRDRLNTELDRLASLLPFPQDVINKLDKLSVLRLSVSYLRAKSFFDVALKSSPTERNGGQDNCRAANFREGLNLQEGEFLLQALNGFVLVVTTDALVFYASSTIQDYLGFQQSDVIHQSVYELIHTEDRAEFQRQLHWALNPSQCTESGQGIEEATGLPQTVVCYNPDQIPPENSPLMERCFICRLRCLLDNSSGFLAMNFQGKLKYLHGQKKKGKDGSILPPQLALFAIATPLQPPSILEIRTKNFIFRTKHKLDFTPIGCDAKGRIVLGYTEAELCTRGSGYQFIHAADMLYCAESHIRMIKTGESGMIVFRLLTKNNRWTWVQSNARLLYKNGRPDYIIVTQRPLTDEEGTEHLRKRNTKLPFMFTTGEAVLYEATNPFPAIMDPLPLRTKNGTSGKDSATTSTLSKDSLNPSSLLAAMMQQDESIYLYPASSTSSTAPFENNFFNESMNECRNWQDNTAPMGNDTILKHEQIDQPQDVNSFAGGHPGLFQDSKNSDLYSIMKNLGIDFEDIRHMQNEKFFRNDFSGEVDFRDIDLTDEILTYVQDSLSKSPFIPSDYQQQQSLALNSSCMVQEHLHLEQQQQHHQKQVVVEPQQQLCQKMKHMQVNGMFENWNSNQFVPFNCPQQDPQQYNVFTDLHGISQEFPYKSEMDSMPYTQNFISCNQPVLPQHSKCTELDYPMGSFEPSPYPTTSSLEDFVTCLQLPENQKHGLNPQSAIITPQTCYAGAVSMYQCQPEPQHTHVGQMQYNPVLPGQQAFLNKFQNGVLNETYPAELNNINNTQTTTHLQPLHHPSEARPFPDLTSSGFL

C=CCCCCCCCCCCC
inactive: activity change, negative = cytotoxicity [1] 2.95% [at 8.47 µM] | activation [2] -0.125% [at 8.47 µM] | viability change, negative = cytotoxic [3] 0.7% [at 8.47 µM] | activation [4] -4.62% [at 7.08 µM] | activity change, negative = cytotoxicity [5] 13.8% [at 5.95 µM] | viability change, negative = cytotoxic [6] 9.33% [at 8.36 µM] | activity change, negative = cytotoxicity [7] -3.82% [at 5.95 µM] | activation [8] -0.0554% [at 5.95 µM] | activity change, negative = cytotoxicity [9] -1.9% [at 5.95 µM] | activation [10] -5.08% [at 5.95 µM] | ratio activity, negative = inhibition [11] 0.24% [at 6.26 µM] | viability change, negative = cytotoxic [12] 33.3% [at 5.95 µM] | activity change, negative = cytotoxicity [13] 11.4% [at 5.95 µM] | activation [14] -2.3% [at 6.01 µM] | activity change, negative = inhibition [15] 4.12% [at 6.95 µM]

CCC(C)N (configuration not stated)
inactive: Potency [1] | Potency [2] | Potency [3] | outcome [4] | outcome [5] | Potency [16] | outcome [6] | outcome [7] | outcome [8] | outcome [9] | outcome [10] | outcome [11] | Potency [12] | outcome [17] | outcome [14] | outcome [15]

CCCCC(C)C(=O)O (configuration not stated)
inactive: Potency [1] | Potency [2] | Potency [3] | outcome [4] | outcome [5] | Potency [16] | outcome [6] | outcome [7] | outcome [8] | outcome [9] | outcome [18] | outcome [11] | Potency [12] | outcome [13] | outcome [14] | outcome [15]

C=C(C)C(=O)OC1CC(C)CC(C)(C)C1 (configuration not stated)
inactive: Potency [1] | Potency [2] | Potency [3] | outcome [4] | outcome [5] | outcome [6] | outcome [7] | outcome [9] | outcome [10] | outcome [11] | outcome [19] | Potency [12] | outcome [13] | outcome [14]

O=S(=O)(O)SSS(=O)(=O)O
inactive: Potency [1] | Potency [2] | Potency [3] | outcome [4] | outcome [5] | outcome [6] | outcome [7] | outcome [9] | outcome [10] | outcome [18] | outcome [11] | Potency [12] | outcome [13]

CC1CCC(C(C)(C)S)C(=O)C1 (configuration not stated)
inactive: Potency [1] | Potency [2] | Potency [3] | outcome [4] | outcome [5] | outcome [6] | outcome [7] | outcome [8] | outcome [9] | outcome [10] | outcome [11] | outcome [17] | outcome [13] | outcome [15]

CC(C)(c1ccc(Oc2ccc3c(c2)C(=O)OC3=O)cc1)c1ccc(Oc2ccc3c(c2)C(=O)OC3=O)cc1
inactive: Potency [1] | Potency [2] | Potency [3] | outcome [4] | outcome [5] | Potency [16] | outcome [6] | outcome [7] | outcome [8] | outcome [18] | outcome [11] | Potency [12] | outcome [13] | outcome [14]

C=C(C)C(=O)OC
inactive: Potency [1] | Potency [2] | Potency [3] | outcome [4] | outcome [5] | Potency [16] | outcome [6] | outcome [7] | outcome [8] | outcome [10] | outcome [18] | outcome [11] | Potency [12] | outcome [17] | outcome [13]

C[C@H](CCC(=O)O)[C@H]1CC[C@H]2[C@@H]3[C@H](O)C[C@@H]4C[C@H](O)CC[C@]4(C)[C@H]3C[C@H](O)[C@]12C
inactive: Potency [1] | Potency [2] | Potency [3] | outcome [4] | outcome [5] | Potency [16] | outcome [6] | outcome [7] | outcome [8] | outcome [9] | outcome [18] | Potency [12] | outcome [17] | outcome [13]

O=C(O)c1ccccc1C(=O)OCc1ccccc1
inactive: Potency [1] | Potency [2] | Potency [3] | outcome [4] | outcome [5] | Potency [16] | outcome [6] | outcome [7] | outcome [8] | outcome [10] | outcome [11] | outcome [19]

CC(C)CCCCCCOC(=O)C1CCCCC1C(=O)OCCCCCCC(C)C (configuration not stated)
inactive: Potency [1] | Potency [2] | Potency [3] | outcome [4] | outcome [5] | Potency [16] | outcome [6] | outcome [7] | outcome [9] | outcome [10] | outcome [18] | outcome [19] | Potency [12] | outcome [13] | outcome [14] | outcome [15]

CC(C)CCCC(C)CC=O (configuration not stated)
inactive: Potency [1] | Potency [2] | Potency [3] | outcome [4] | outcome [5] | Potency [16] | outcome [6] | outcome [7] | outcome [8] | outcome [10] | outcome [18] | Potency [12] | outcome [13]

From PubChem BioAssay (Tox21)
